{
  "source": "PubChem BioAssay AID463173",
  "about": "(ICCB-Longwood Screening Facility, Harvard Medical School, 2010)",
  "note": "Screen size: about 52,000 compounds; about 1,700 (3.3%) were called active. The list comes from a sample in which actives are over-represented; it also holds similar structures and randomly drawn compounds. A number with no mark means an inactive call. No stated cut-off is given here; in the data, active means survival mostly below about 52% (no sharp cut-off); inactive means mostly above about 56%.",
  "data": [
    {"test_system": "Wild type", "test": "growth inhibition of S. aureus wild type versus tarO mutant, primary screen, teichoic acid synthesis inhibitors, RN4220, OD600 (AID 463173)", "conditions": "S. aureus RN4220 wild type/DeltatarO growth, OD600, 18 h, hits give low values, screened at 18.75 µg/mL (by protocol)", "values": [
      {"smiles": "Cc1ccc(C(=O)Nc2cccc3cccnc23)cc1Cl", "survival": "75%"},
      {"smiles": "Cc1cc(C)cc(NC(c2cccc(Cl)c2)c2nnc(-c3ccccc3)o2)c1", "note": "(centres undefined)", "survival": "91%"},
      {"smiles": "Cc1ccc2c(c1)C(c1ccccc1)N(C(=O)c1ccc(S(=O)(=O)N3CCCCC3)cc1)CC(=O)N2", "note": "(centres undefined)", "survival": "86%"},
      {"smiles": "Cc1ccc(Nc2c(-c3ccccc3O)nc3ccc(Br)cn23)cc1", "survival": "101%"},
      {"smiles": "CCOc1ccc(NS(=O)(=O)c2ccc3[nH]cc(C(=O)NC4CCCC4)c(=O)c3c2)cc1", "survival": "55%"},
      {"smiles": "CCOC(=O)N1CCc2c(sc3c2c(=O)n(Cc2ccccc2)c(=O)n3CC(=O)Nc2ccc(F)cc2)C1", "survival": "87%"},
      {"smiles": "CC1CCc2c(sc(NC(=O)CCCOc3ccc(C(C)(C)C)cc3)c2C(N)=O)C1", "note": "(centres undefined)", "survival": "79%"},
      {"smiles": "CCc1nn2c(=O)cc(COC(=O)c3cccc(NC(=O)CCc4ccccc4)c3)nc2s1", "survival": "72%"},
      {"smiles": "Cc1cccc(S(=O)(=O)c2cn(Cc3ccc(F)cc3)c3cc(N4CCCCC4)c(F)cc3c2=O)c1", "survival": "-4% (active)"},
      {"smiles": "C#CCSc1nc2sc3c(c2c(=O)n1Cc1ccccc1)CCCC3", "survival": "44%"},
      {"smiles": "Cc1ccc(NC(=O)COCc2cc(-c3cccs3)on2)cc1Cl", "survival": "65%"},
      {"smiles": "Fc1ccc(-n2ncc3c(N4CCCCCC4)ncnc32)cc1", "survival": "82%"},
      {"smiles": "O=C(Nc1cccc(C(F)(F)F)c1)c1ccc2snnc2c1", "survival": "118%"},
      {"smiles": "C#CCN1C(=O)C(O)(CC(=O)c2ccc(OC)c(OC)c2)c2cc(Br)ccc21", "note": "(centres undefined)", "survival": "111%"},
      {"smiles": "COc1ccc(-c2nc(-c3ccccc3)c(-c3ccccc3)[nH]2)cc1Br", "survival": "81%"},
      {"smiles": "CCOc1ccc(-c2nc(SCC(=O)Nc3ccc4c(c3)OCO4)c(-c3ccc(F)cc3)[nH]2)cc1", "survival": "98%"},
      {"smiles": "O=C(Nc1nnc(S(=O)(=O)N2CCCc3ccccc32)s1)c1cccc(Cl)c1", "survival": "6% (active)"},
      {"smiles": "COC(=O)c1ccc(OC)c(CN2CCCN(Cc3ccc(C)cc3)S2(=O)=O)c1", "survival": "-3% (active)"},
      {"smiles": "Cc1cc(C(=O)Nc2cccc(C(F)(F)F)c2)c2c(C)nn(-c3cccc(F)c3)c2n1", "survival": "-1% (active)"},
      {"smiles": "Cc1ccccc1C(=O)Nc1cccc(C(=O)OCc2cc(=O)n3ccsc3n2)c1", "survival": "64%"},
      {"smiles": "O=C(Nc1nnc(S(=O)(=O)N2CCCCCC2)s1)c1ccccc1", "survival": "48%"},
      {"smiles": "Cc1ccc(NC(=O)c2cc(C)nc3c2c(C)nn3-c2cccc(Cl)c2C)c(C)c1", "survival": "-6% (active)"},
      {"smiles": "Cc1ccc(CSc2nc3ccsc3c(=O)n2CCC(C)C)cc1", "survival": "-6% (active)"},
      {"smiles": "Cc1ccc(-n2nnc3c(sc4nc(C)c(C)cc43)c2=O)cc1Cl", "survival": "84%"},
      {"smiles": "Cc1cc(C)n(-c2nc3ccccc3nc2Nc2cc(Cl)ccc2C)n1", "survival": "131%"},
      {"smiles": "Cc1nc2nc(NCc3ccc(Cl)cc3)[nH]n2c(=O)c1Cc1ccccc1", "survival": "61%"},
      {"smiles": "Cc1oc2ncn(CC(C)C)c(=O)c2c1C(=O)NCCCN(C)Cc1ccccc1", "survival": "76%"},
      {"smiles": "O=C(O)CN1C(=O)/C(=C\\c2ccccc2)SC1=S", "survival": "102%"},
      {"smiles": "CC(C)(C)C1CCc2c(sc(NC(=O)c3ccccc3F)c2C(=O)N2CCCCC2)C1", "note": "(centres undefined)", "survival": "-3% (active)"},
      {"smiles": "Cc1nn(C(=O)c2ccc(Cl)cc2)c(C)c1Sc1ccc(Cl)cc1", "survival": "40%"},
      {"smiles": "c1ccc(-c2cc3ccsc3s2)cc1", "survival": "111%"},
      {"smiles": "O=C(Nc1cccc2cccnc12)c1cccc2ccccc12", "survival": "1% (active)"},
      {"smiles": "Cc1ccc(S(=O)(=O)c2nc(-c3ccccc3)oc2N2CCN(c3ccccc3)CC2)cc1", "survival": "86%"},
      {"smiles": "O=C1c2[nH]nc(-c3ccccc3O)c2C(c2ccc(Cl)cc2)N1CCc1ccccc1", "note": "(centres undefined)", "survival": "4% (active)"},
      {"smiles": "CN1CCN(C(c2ccccc2Cl)c2sc3nc(-c4ccco4)nn3c2O)CC1", "note": "(centres undefined)", "survival": "129%"},
      {"smiles": "CCCC(=O)c1cc(F)c(N2CCOCC2)cc1C", "survival": "121%"},
      {"smiles": "Cc1ccccc1C(=O)Nc1ccccc1C(=O)OCc1cc(=O)n2ccsc2n1", "survival": "98%"},
      {"smiles": "Cc1ccc(CN2CCC(CNc3ncnc4onc(-c5ccc(F)cc5)c34)CC2)cc1", "survival": "-4% (active)"},
      {"smiles": "COc1ccc(-c2noc(CN(C(=O)c3ccccc3Cl)C(C)C)n2)cc1", "survival": "97%"},
      {"smiles": "Cc1ccc(C)c(NC(=O)Cn2ncc3c([nH]c4ccccc43)c2=O)c1", "survival": "45%"},
      {"smiles": "O=C(c1ccco1)c1cn(CCOc2ccc(Cl)cc2)c2ccccc12", "survival": "68%"},
      {"smiles": "Cc1cc(S(=O)(=O)Nc2ccc3oc4c(c3c2)CCCC4)ccc1Cl", "survival": "46%"},
      {"smiles": "CC(C)c1ccc2oc(-c3ccc(NC(=O)c4cccc(Br)c4)cc3)nc2c1", "survival": "70%"},
      {"smiles": "COC(=O)C(C)n1nnc2sc(-c3ccccc3)cc2c1=O", "note": "(centres undefined)", "survival": "88%"},
      {"smiles": "CC1CCN(S(=O)(=O)c2ccc3nc(NCc4ccccc4)ccc3c2)CC1", "survival": "131%"},
      {"smiles": "CC(C)(C)NC(=O)CSc1nc(-c2ccc(F)cc2)cc(C(F)(F)F)n1", "survival": "78%"},
      {"smiles": "Cn1cc(-c2cc3n(n2)CCC(=O)N3CCCC(=O)Nc2ccccc2F)c2ccccc21", "survival": "159%"},
      {"smiles": "CC(=O)Nc1nonc1-c1nnc(SCC(=O)Nc2ccccc2)n1-c1ccccc1", "survival": "51%"},
      {"smiles": "CC(=O)Nc1ccc(NC(=O)CCS(=O)(=O)c2ccc3c(c2)CC(=O)N3C)cc1", "survival": "66%"},
      {"smiles": "COC(=O)c1c(NC(=O)c2ccc(OC)cc2OC)sc2c1CCCCC2", "survival": "56%"},
      {"smiles": "Cc1ccc(CCNC(=O)c2ccc(CS(=O)(=O)Cc3ccccc3F)o2)cc1", "survival": "71%"},
      {"smiles": "Cc1ccc(N(O)C(=O)Nc2ccccc2)cc1", "survival": "119%"},
      {"smiles": "CCOC(=O)c1c(NC(=O)CCCOc2ccc(Cl)cc2)sc2c1CCC2", "survival": "20%"},
      {"smiles": "Cc1ccc2nc(Cl)c3cc(C(=O)NC4CCCCC4)sc3c2c1", "survival": "76%"},
      {"smiles": "CCc1cccc(NC(=O)Cn2c(C(=O)OC)cc3occc32)c1", "survival": "83%"},
      {"smiles": "Cc1cc(C)cc(-n2c(SCC(=O)N3CCC(C)CC3)nc3c([nH]c4ccccc43)c2=O)c1", "survival": "-1% (active)"},
      {"smiles": "Cc1ccc(NC(=O)Nc2ccc3nc(N4CCN(C)CC4)cc(C)c3c2)cc1C", "survival": "73%"},
      {"smiles": "COc1ccc(OCCCn2c(C)nc3cc(C)c(C)cc32)cc1", "survival": "67%"},
      {"smiles": "O=C(CSc1n[nH]c(-c2ccccc2Cl)n1)N1CCN(c2ccccc2F)CC1", "survival": "123%"}
    ]}
  ]
}
